Records with an inconclusive call do not appear. Activity calls are given as the source filed them. Calls follow the shape of the dose curve; as a rule, active = well fitted inhibition curve with a large enough effect; inconclusive = small, poorly fitted or top-dose-only effect; inactive = flat fitted curve, though single readings scatter. Where a SMILES comes first, the peptide text is derived from it. [ ]: non-standard residue; d: D form. pGlu = O=C1CC[C@@H](C(=O)O)N1
Tests used:
[1] = Drug repurposing screens with cells derived from glioblastoma tumor samples (AID 1345199); details: GBM patient neurospheres viability, ATP luminescence, 48 h; also: nearly all actives have a fitted effect of over 40% in size
Outline: (§1)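 Four patient lines of CD133+ GBM neurospheres were screened at several concentrations; hits were retested in those lines plus three slower-growing GBM lines, using 48-hour treatment and ATP-based viability.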

astro = control astrocytes; experiment: as above; details: viability, ATP luminescence, 48 h; series mostly up to 45.9 µM
Outline: as §1

[2] = at 45.9 µM (top of the series), tumour line B
[3] = at 45.9 µM (top of the series), tumour line D
[4] = at 46 µM (top of the series), tumour line A
[5] = at 46.1 µM (top of the series), tumour line C
[6] = at 20 µM (top of the series), tumour line C
[7] = at 21.2 µM (top of the series), tumour line B
[8] = at 21.2 µM (top of the series), tumour line D
[9] = at 21.3 µM (top of the series), tumour line A
% is scaled to controls: 0 for no effect and ±100 for the full control effect.

COC(=O)C(CN)c1c[nH]c2ccc(OC)cc12 (stereo not given)
inactive: activity, negative = cell killing [1, 2] -10.3% | activity, negative = cell killing [1, 3] -14.4% | activity, negative = cell killing [1, 4] -30.9% | activity, negative = cell killing [1, 5] -0.904% | Potency (astro)

NCC(O)CC(=O)O (stereo not given)
inactive: activity, negative = cell killing [1, 2] -5.1% | activity, negative = cell killing [1, 3] -3.38% | activity, negative = cell killing [1, 4] -5.53% | activity, negative = cell killing [1, 5] 12.2% | Potency (astro)

CO[C@@]1(NC(=O)C2SC(=C(C(N)=O)C(=O)O)S2)C(=O)N2C(C(=O)O)=C(CSc3nnnn3C)CS[C@@H]21 (stereo not given in full)
inactive: activity, negative = cell killing [1, 6] -19.2% | activity, negative = cell killing [1, 7] -15.8% | activity, negative = cell killing [1, 8] -10.4% | activity, negative = cell killing [1, 9] -12.5% | Potency (astro)

O=C1C2CC3CC1CC(O)(C3)C2
inactive: activity, negative = cell killing [1, 2] 0.0639% | activity, negative = cell killing [1, 3] -11.1% | activity, negative = cell killing [1, 4] -19.7% | activity, negative = cell killing [1, 5] -14.8% | Potency (astro)

CC(=O)N[C@@H]1C(O[C@H]2O[C@H](C(=O)O)C(O)[C@H](O)[C@H]2O)[C@H](O)[C@@H](CO)O[C@H]1O[C@@H]1C(C(=O)O)O[C@@H](O[C@H]2[C@H](O)[C@@H](CO)OC(O)[C@@H]2NC(C)=O)[C@H](O)[C@H]1O (stereo not given in full)
inactive: activity, negative = cell killing [1, 2] -6.99% | activity, negative = cell killing [1, 3] -9.84% | activity, negative = cell killing [1, 4] -10.4% | activity, negative = cell killing [1, 5] -7.36% | Potency (astro)

CC(C)(C)CC(C)(C)c1cc(Cc2cc(C(C)(C)CC(C)(C)C)cc(-n3nc4ccccc4n3)c2O)c(O)c(-n2nc3ccccc3n2)c1
inactive: activity, negative = cell killing [1, 2] -3.94% | activity, negative = cell killing [1, 3] -1.11% | activity, negative = cell killing [1, 4] -36.5% | activity, negative = cell killing [1, 5] -23.5% | Potency (astro)

CC1(C)S[C@@H]2[C@H](N3C(=O)C(c4ccccc4)NC3(C)C)C(=O)N2[C@H]1C(=O)O (stereo not given in full)
inactive: activity, negative = cell killing [1, 2] -8.88% | activity, negative = cell killing [1, 3] -1.4% | activity, negative = cell killing [1, 4] -5.42% | activity, negative = cell killing [1, 5] -5.2% | Potency (astro)

CCCC1C(=O)N2C(N(C)C)=Nc3ccc(C)cc3N2C1=O (stereo not given)
inactive: activity, negative = cell killing [1, 6] -0.417% | activity, negative = cell killing [1, 7] -20.8% | activity, negative = cell killing [1, 8] -11.9% | activity, negative = cell killing [1, 9] -28.1% | Potency (astro)

CO/N=C(\C(=O)N[C@@H]1C(=O)N2C(C(=O)O)=CCS[C@H]12)c1csc(N)n1
inactive: activity, negative = cell killing [1, 2] -10.9% | activity, negative = cell killing [1, 3] -17.7% | activity, negative = cell killing [1, 4] -10.3% | activity, negative = cell killing [1, 5] -14% | Potency (astro)

CCCCCCCCCCCCCCCC(=O)OC[C@H](COP(=O)([O-])OCC[N+](C)(C)C)OC(=O)CCCCCCCCCCCCCCC
inactive: activity, negative = cell killing [1, 2] -12.1% | activity, negative = cell killing [1, 3] -1.49% | activity, negative = cell killing [1, 4] -32.2% | activity, negative = cell killing [1, 5] -17.2% | Potency (astro)

CCCCCCCCCCCC(=O)OCC(O)CO (stereo not given)
inactive: activity, negative = cell killing [1, 2] -6.19% | activity, negative = cell killing [1, 3] -1.8% | activity, negative = cell killing [1, 4] -27.7% | activity, negative = cell killing [1, 5] -2.49% | Potency (astro)

CN(C)C=Nc1c(I)cc(I)c(CCC(=O)O)c1I
inactive: activity, negative = cell killing [1, 2] -15.9% | activity, negative = cell killing [1, 3] 6.53% | activity, negative = cell killing [1, 4] -8.71% | activity, negative = cell killing [1, 5] -9.66% | Potency (astro)

CC1(C)[C@H]2CC[C@]1(C)[C@H](O)C2
inactive: activity, negative = cell killing [1, 2] -3.63% | activity, negative = cell killing [1, 3] -3.69% | activity, negative = cell killing [1, 4] -22.7% | activity, negative = cell killing [1, 5] -20.6% | Potency (astro)

Cn1cc(NC(=O)c2cc(NC(=O)c3cc(NC=O)cn3C)cn2C)cc1C(=O)NCCC(=N)N
inactive: activity, negative = cell killing [1, 2] -15.1% | activity, negative = cell killing [1, 3] -11.2% | activity, negative = cell killing [1, 4] -20.5% | activity, negative = cell killing [1, 5] -26.2% | Potency (astro)

NCCCC[C@H](N)C(=O)O
inactive: activity, negative = cell killing [1, 2] -13.6% | activity, negative = cell killing [1, 3] 9.14% | activity, negative = cell killing [1, 4] -18.9% | activity, negative = cell killing [1, 5] 9.67% | Potency (astro)

NC[C@H]1O[C@H](O[C@H]2[C@H](O)[C@@H](O[C@H]3O[C@H](CO)[C@@H](O)[C@H](N)[C@H]3O)[C@H](N)C[C@@H]2N)[C@H](O)[C@@H](O)[C@@H]1O
inactive: activity, negative = cell killing [1, 6] 3.71% | activity, negative = cell killing [1, 7] -14.2% | activity, negative = cell killing [1, 8] 0.603% | activity, negative = cell killing [1, 9] -23.6% | Potency (astro)

CC(=O)[C@@]1(O)CC[C@H]2[C@@H]3C=C(Cl)C4=CC(=O)[C@@H]5C[C@@H]5[C@]4(C)[C@H]3CC[C@@]21C
inactive: activity, negative = cell killing [1, 2] -14.4% | activity, negative = cell killing [1, 3] -9.17% | activity, negative = cell killing [1, 4] -35.1% | activity, negative = cell killing [1, 5] -13.6% | Potency (astro)

CC[C@H](C)[C@H](NC(=O)[C@H](Cc1ccccc1)NC(=O)[C@H](C)NC(=O)[C@H](CC(=O)O)NC(=O)[C@H](CCCCN)NC(=O)[C@H](CO)NC(=O)[C@@H]1CCCN1C(=O)[C@@H]1CCC(=O)N1)C(=O)NCC(=O)N[C@@H](CC(C)C)C(=O)N[C@@H](CCSC)C(N)=O ([pGlu]PSKDAFIGLM-NH2)
inactive: activity, negative = cell killing [1, 2] -11.4% | activity, negative = cell killing [1, 3] 13.8% | activity, negative = cell killing [1, 4] -9.58% | activity, negative = cell killing [1, 5] -14.3% | Potency (astro)
